Active and inactive are the calls of the source. How the source made its calls: active means hit-call score of the fitted dose curve at least 0.9, where 1 is the maximum; inactive means score below 0.9.
Assays:
Conditions in all cases: mRNA level, 48 h; actives raise or lower the signal
[1] = read-out: Hypoxia-inducible factor 1-alpha (Homo sapiens) (UniProt Q16665); experiment: LTEA_HepaRG_HIF1A: Life Technologies and Expression Analysis (LTEA) Assay for Hypoxia-inducible factor 1 (HIF1A) Trancription factor using HepaRG (AID 2283503)
In short: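 HIF1A transcript level read by qRT-PCR (ACTB, GAPDH, POLR2A normalization) after 48 h chemical exposure of HepaRG cultures. Eight half-log concentrations, top 100 uM, 0.5% DMSO vehicle, duplicates; bidirectional curve fit against DMSO baseline.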

[2] = read-out: 3-Hydroxy-3-Methylglutaryl-CoA Synthase 2 (HMGCS2), HMGCS2 (gene 3158); experiment: LTEA_HepaRG_HMGCS2: Life Technologies and Expression Analysis (LTEA) Assay for 3-Hydroxy-3-Methylglutaryl-CoA Synthase 2 (HMGCS2) using HepaRG (AID 2283504)
In short: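 This steatosis marker was read as HMGCS2 mRNA change in HepaRG cells treated 48 h with up to 100 uM chemical. Normalisation used housekeeping genes; activity in either direction was fitted relative to 0.5% DMSO vehicle.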

HGF (gene 3082) = experiment: LTEA_HepaRG_HGF: Life Technologies and Expression Analysis (LTEA) Assay for Hepatocyte Growth Facto (HGF) using HepaRG (AID 2283505)
In short: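 Using HepaRG monolayers kept in 0.5% DMSO, chemicals were tested in duplicate over eight half-log concentrations from 100 uM for 48 h. Endpoint: HGF mRNA change relative to DMSO, normalized to ACTB/GAPDH/POLR2A.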

[3] = read-out: Insulin Like Growth Factor 1 (IGF1), IGF1 (gene 3479); experiment: LTEA_HepaRG_IGF1: Life Technologies and Expression Analysis (LTEA) Assay for Insulin Like Growth Factor 1 (IGF1) using HepaRG (AID 2283506)
In short: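 Expression measured by TaqMan qRT-PCR on a Fluidigm array, with three housekeeping genes for normalisation, after 48 h treatment of HepaRG cells. Top concentration 100 uM with half-log steps, 0.5% DMSO vehicle, bidirectional fit.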

[4] = read-out: Intercellular Adhesion Molecule 1 (ICAM1), ICAM1 (gene 3383); experiment: LTEA_HepaRG_ICAM1: Life Technologies and Expression Analysis (LTEA) Assay for Intercellular Adhesion Molecule 1 (ICAM1) using HepaRG (AID 2283507)
In short: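 Using the human liver line HepaRG, compounds are tested in duplicate over 48 h at concentrations up to 100 uM. Expression is determined by TaqMan qRT-PCR, normalized to endogenous controls, and analysed relative to 0.5% DMSO vehicle.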

[5] = read-out: Insulin-like growth factor-binding protein 1 (IGFBP1), IGFBP1 (gene 3484); experiment: LTEA_HepaRG_IGFBP1: Life Technologies and Expression Analysis (LTEA) Assay for Insulin-like growth factor-binding protein 1 (IGFBP1) using HepaRG (AID 2283508)
In short: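 HepaRG, 48 h, 8 conc. (max 100 uM, half-log), duplicates, 0.5% DMSO. Readout: TaqMan qRT-PCR, ACTB/GAPDH/POLR2A normalisation. Fit: bidirectional vs DMSO.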

[6] = read-out: Interleukin 6 (IL6), IL6 (gene 3569); experiment: LTEA_HepaRG_IL6: Life Technologies and Expression Analysis (LTEA) Assay for Interleukin 6 (IL6) using HepaRG (AID 2283509)
In short: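 Transcript levels, normalized to three housekeeping genes, were quantified by qRT-PCR after 48 h chemical treatment of HepaRG cells. Eight-point half-log series from 100 uM in 0.5% DMSO, duplicates. Fitted both directions against DMSO baseline.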

[7] = read-out: Interleukin 6 Receptor (IL6R), IL6R (gene 3570); experiment: LTEA_HepaRG_IL6R: Life Technologies and Expression Analysis (LTEA) Assay for Interleukin 6 Receptor (IL6R) using HepaRG (AID 2283510)
In short: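 IL6R transcript level by qRT-PCR after 48 h chemical exposure (8-point, half-log, max 100 uM, 0.5% DMSO vehicle) of HepaRG cells in serum-free induction medium. Normalized to three housekeeping genes; curves fitted in both directions relative to DMSO.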

[8] = read-out: Potassium channel subfamily K member 1 (KCNK1), KCNK1 (gene 3775); experiment: LTEA_HepaRG_KCNK1: Life Technologies and Expression Analysis (LTEA) Assay for Potassium channel subfamily K member 1 (KCNK1) using HepaRG (AID 2283511)
In short: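 KCNK1 transcript measured by TaqMan qRT-PCR against three housekeeping genes, after HepaRG cells were treated 48 h with eight half-log concentrations (top 100 uM, 0.5% DMSO). Curves fitted bidirectionally relative to vehicle.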

[9] = read-out: Keratin 19 (KRT19), KRT19 (gene 3880); experiment: LTEA_HepaRG_KRT19: Life Technologies and Expression Analysis (LTEA) Assay for Keratin 19 (KRT19) using HepaRG (AID 2283512)
In short: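 Readout is qRT-PCR of KRT19 mRNA, normalized to ACTB, GAPDH and POLR2A, from HepaRG cells treated 48 h with eight-point half-log dilutions topping at 100 uM. Activity in either direction is scored relative to 0.5% DMSO vehicle.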

[10] = read-out: Lipase C (LIPC), LIPC (gene 3990); experiment: LTEA_HepaRG_LIPC: Life Technologies and Expression Analysis (LTEA) Assay for Lipase C (LIPC) using HepaRG (AID 2283514)
In short: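 LIPC expression was quantified by qRT-PCR against three housekeeping genes (ACTB, GAPDH, POLR2A). Differentiated human HepaRG cells received eight half-log doses (top 100 uM, 0.5% DMSO) in duplicate for 48 h; fitting bidirectional relative to DMSO.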

[11] = read-out: Lipoprotein lipase (LPL), LPL (gene 4023); experiment: LTEA_HepaRG_LPL: Life Technologies and Expression Analysis (LTEA) Assay for Lipoprotein lipase (LPL) using HepaRG (AID 2283515)
In short: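 LPL transcript levels quantified by TaqMan qRT-PCR against three housekeeping genes after 48 h chemical treatment of HepaRG cells. Eight-point half-log series from 100 uM in 0.5% DMSO, tested in duplicate; bidirectional fitting versus vehicle.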

[12] = read-out: matrix metalloproteinase-10 (MMP10), MMP10 (gene 4319); experiment: LTEA_HepaRG_MMP10: Life Technologies and Expression Analysis (LTEA) Assay for matrix metalloproteinase-10 (MMP10) using HepaRG (AID 2283517)
In short: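 Expression measured by TaqMan qRT-PCR with ACTB/GAPDH/POLR2A normalisation after 48 h chemical exposure of HepaRG cells. Eight half-log concentrations, top 100 uM, 0.5% DMSO vehicle, duplicates; gain or loss fitted against vehicle.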

MYC, MYC (gene 4609) = experiment: LTEA_HepaRG_MYC: Life Technologies and Expression Analysis (LTEA) Assay for MYC using HepaRG (AID 2283518)
In short: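 Expression changes were scored by TaqMan qRT-PCR with ACTB, GAPDH and POLR2A normalization. Cultures in serum-free induction medium received duplicate 8-point concentration series, highest 100 uM, for 48 h; DMSO (0.5%) served as baseline.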

[13] = read-out: matrix metalloproteinase-3 (MMP3), MMP3 (gene 4314); experiment: LTEA_HepaRG_MMP3: Life Technologies and Expression Analysis (LTEA) Assay for matrix metalloproteinase-3 (MMP3) using HepaRG (AID 2283519)
In short: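 Fluidigm-based TaqMan qRT-PCR, normalized to ACTB, GAPDH and POLR2A and fitted bidirectionally versus 0.5% DMSO, measured transcript levels. Treatment: duplicate 48 h exposures of HepaRG cells, ~100,000/well, to eight half-log concentrations topping at 100 uM.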

[14] = read-out: Paternally Expressed 10 (PEG10), PEG10 (gene 23089); experiment: LTEA_HepaRG_PEG10: Life Technologies and Expression Analysis (LTEA) Assay for Paternally Expressed 10 (PEG10) using HepaRG (AID 2283520);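 on AC50: PEG10 transcript by qRT-PCR normalised to ACTB GAPDH and POLR2A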
In short: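 PEG10 transcript measured by Fluidigm qRT-PCR, normalized to three housekeeping genes, in HepaRG cells treated 48 h (highest 100 uM, half-log steps, 0.5% DMSO vehicle). Cells plated 48 h before switching to serum-free induction medium.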

[15] = read-out: Heat shock 70 kDa protein 1 (HSPA1A), gene 3303; experiment: LTEA_HepaRG_HSPA1A: Life Technologies and Expression Analysis (LTEA) Assay for Heat shock 70 kDa protein 1 (HSPA1A) using HepaRG (AID 2283502)
In short: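 HSPA1A expression measured by qRT-PCR with ACTB/GAPDH/POLR2A normalization; curves fitted in both directions relative to DMSO vehicle. Exposure: 48 h in HepaRG cells, duplicate 8-point half-log series from 100 uM, 0.5% DMSO, serum-free induction medium.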

[16] = read-out: JUN Transcription Factor, JUN (gene 3725); experiment: LTEA_HepaRG_JUN: Life Technologies and Expression Analysis (LTEA) Assay for JUN Transcription Factor using HepaRG (AID 2283513)
In short: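 mRNA measured by TaqMan qRT-PCR after 48 h chemical exposure of HepaRG cultures; normalization to three housekeeping genes. Duplicate eight-point half-log curves from 100 uM in 0.5% DMSO; gain or loss fitted against DMSO baseline.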

[17] = read-out: Nuclear factor NF-kappa-B p105 subunit (Homo sapiens) (UniProt P19838); experiment: LTEA_HepaRG_NFKB1: Life Technologies and Expression Analysis (LTEA) Assay for Nuclear Factor Kappa B Subunit 1 (NFKB1) using HepaRG (AID 2283521);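 further: TaqMan qRT-PCR transcript normalised to ACTB GAPDH and POLR2A housekeeping genes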
In short: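 Differentiated human HepaRG cells were exposed for 48 h in serum-free induction medium to eight concentrations (top 100 uM, half-log steps, 0.5% DMSO), in duplicate. NFKB1 mRNA was measured by TaqMan qRT-PCR, normalized to ACTB/GAPDH/POLR2A, and fitted bidirectionally against DMSO.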

[18] = read-out: MicroRNA 122 (MIR122), gene 406906; experiment: LTEA_HepaRG_MIR122: Life Technologies and Expression Analysis (LTEA) Assay for MicroRNA 122 (MIR122) using HepaRG (AID 2283516); further: the transcript read is the microRNA miR-122
In short: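 Expression measured by microfluidic qRT-PCR with three housekeeping genes for normalisation, after 48 h treatment of HepaRG cultures. Eight concentrations (top 100 uM, half-log steps, 0.5% DMSO vehicle) in duplicate; gain or loss fitted relative to vehicle.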

Measured: AC50

Chain of Hypoxia-inducible factor 1-alpha (Homo sapiens) (Q16665 whole entry, looked up): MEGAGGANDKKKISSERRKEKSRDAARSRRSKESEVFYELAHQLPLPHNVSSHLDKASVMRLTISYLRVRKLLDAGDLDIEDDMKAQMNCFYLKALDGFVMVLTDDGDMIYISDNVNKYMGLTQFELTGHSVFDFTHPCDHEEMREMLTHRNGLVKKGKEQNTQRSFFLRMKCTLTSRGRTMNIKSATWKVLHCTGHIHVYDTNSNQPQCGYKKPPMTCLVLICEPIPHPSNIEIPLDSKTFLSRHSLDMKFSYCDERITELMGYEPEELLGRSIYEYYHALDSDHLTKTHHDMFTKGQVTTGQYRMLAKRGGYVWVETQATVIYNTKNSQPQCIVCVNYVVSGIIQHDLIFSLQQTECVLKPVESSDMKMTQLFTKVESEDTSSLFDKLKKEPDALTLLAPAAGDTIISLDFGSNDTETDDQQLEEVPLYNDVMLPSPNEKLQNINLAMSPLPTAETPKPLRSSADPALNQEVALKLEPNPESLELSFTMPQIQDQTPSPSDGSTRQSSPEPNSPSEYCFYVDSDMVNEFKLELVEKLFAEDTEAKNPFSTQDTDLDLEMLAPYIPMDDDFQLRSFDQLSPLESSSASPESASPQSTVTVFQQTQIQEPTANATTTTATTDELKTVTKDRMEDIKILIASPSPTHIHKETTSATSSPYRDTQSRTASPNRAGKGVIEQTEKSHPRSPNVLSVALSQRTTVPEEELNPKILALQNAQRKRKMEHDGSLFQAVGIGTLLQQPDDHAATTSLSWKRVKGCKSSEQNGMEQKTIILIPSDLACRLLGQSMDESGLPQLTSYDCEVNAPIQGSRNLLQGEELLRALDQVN
Chain of Nuclear factor NF-kappa-B p105 subunit (Homo sapiens) (P19838 whole entry, looked up): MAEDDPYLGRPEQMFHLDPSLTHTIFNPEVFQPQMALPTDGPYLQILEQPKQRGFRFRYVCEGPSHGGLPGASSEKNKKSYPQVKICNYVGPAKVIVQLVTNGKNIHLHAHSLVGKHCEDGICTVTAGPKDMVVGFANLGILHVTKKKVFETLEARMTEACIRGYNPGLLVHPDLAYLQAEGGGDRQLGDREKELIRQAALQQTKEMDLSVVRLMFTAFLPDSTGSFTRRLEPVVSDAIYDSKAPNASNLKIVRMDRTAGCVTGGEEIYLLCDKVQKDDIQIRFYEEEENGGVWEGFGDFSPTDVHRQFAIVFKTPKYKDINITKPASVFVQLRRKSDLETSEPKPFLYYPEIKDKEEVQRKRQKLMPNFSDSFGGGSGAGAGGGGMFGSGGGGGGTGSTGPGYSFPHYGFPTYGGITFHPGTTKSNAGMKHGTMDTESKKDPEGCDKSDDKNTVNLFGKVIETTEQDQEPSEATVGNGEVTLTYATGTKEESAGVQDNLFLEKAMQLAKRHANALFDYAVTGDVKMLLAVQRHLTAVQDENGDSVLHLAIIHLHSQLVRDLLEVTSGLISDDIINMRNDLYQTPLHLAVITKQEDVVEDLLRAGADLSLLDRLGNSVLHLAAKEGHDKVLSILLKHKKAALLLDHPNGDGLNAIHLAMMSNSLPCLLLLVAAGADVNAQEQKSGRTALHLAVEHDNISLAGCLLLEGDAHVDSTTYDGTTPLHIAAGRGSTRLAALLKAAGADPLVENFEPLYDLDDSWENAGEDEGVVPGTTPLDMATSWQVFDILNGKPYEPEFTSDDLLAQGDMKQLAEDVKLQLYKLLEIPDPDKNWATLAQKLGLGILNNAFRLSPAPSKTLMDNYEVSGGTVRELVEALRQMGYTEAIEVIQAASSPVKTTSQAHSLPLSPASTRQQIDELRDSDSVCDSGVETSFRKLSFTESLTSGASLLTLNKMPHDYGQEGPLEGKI

CCNS(=O)(=O)C(F)(F)C(F)(F)C(F)(F)C(F)(F)C(F)(F)C(F)(F)C(F)(F)C(F)(F)F
active: [3] 48.2 µM | [9] 48.2 µM | [14] 15.5 µM
inactive: [1] | [2] | HGF (gene 3082) | [4] | [5] | [6] | [7] | [8] | [10] | [11] | [12] | MYC, MYC (gene 4609) | [13]

N#CC(Br)Br
inactive: [15] | [2] | HGF (gene 3082) | [3] | [4] | [5] | [6] | [7] | [8] | [16] | [10] | [11] | [12] | MYC, MYC (gene 4609) | [13] | [14] | [17]

C[C@]12C=CC3=C4CCC(=O)C=C4CC[C@H]3[C@@H]1CC[C@@H]2O
inactive: [1] | [2] | HGF (gene 3082) | [4] | [5] | [7] | [8] | [16] | [11] | [12] | MYC, MYC (gene 4609) | [13] | [17]
active: [3] 55.6 µM | [6] 9.92 µM | [14] 0.805 µM

Brc1ccc(Oc2ccccc2)cc1
inactive: [15] | [2] | HGF (gene 3082) | [3] | [4] | [5] | [6] | [7] | [8] | [10] | [11] | [18] | [12] | MYC, MYC (gene 4609) | [13] | [14] | [17]

CCCCCCCCOC(=O)c1ccc(C(=O)OCCCCCCCC)c(C(=O)OCCCCCCCC)c1
inactive: [15] | [2] | HGF (gene 3082) | [3] | [4] | [6] | [7] | [8] | [16] | [10] | [11] | [18] | [12] | [13] | [14] | [17]

CCN(CC)N=O
inactive: [15] | [2] | HGF (gene 3082) | [3] | [4] | [5] | [6] | [7] | [8] | [16] | [10] | [11] | [18] | [12] | MYC, MYC (gene 4609) | [13] | [14] | [17]

Clc1ccc(C(c2ccc(Cl)cc2)C(Cl)(Cl)Cl)cc1
active: [3] 50 µM | [10] 84.5 µM | [11] 50 µM
inactive: [1] | [2] | HGF (gene 3082) | [4] | [5] | [6] | [7] | [8] | [9] | [16] | [12] | MYC, MYC (gene 4609) | [13] | [14] | [17]
